The values that follow come from PubChem BioAssay (EPA / NIEHS).

Structures are written as SMILES. Activity calls are given as the source filed them. How the source made its calls: active means hit-call score of the fitted dose curve at least 0.9, where 1 is the maximum; inactive means score below 0.9.

The test can be described thus: ATG_CMV_CIS: Attagene CIS-FACTORIAL HepG2 Assay for human CMV (Internal Marker) (AID 2282928).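 Further: endpoint acts as a background internal control marker rather than a target.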 The note with it: HepG2 CMV promoter reporter, transcription factor profiling; actives raise or lower the signal. The gist of the method:
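Bidirectional fits against DMSO are applied to reporter mRNA, read by RT-PCR with capillary electrophoresis, from HepG2 cells exposed 24 h. The endpoint serves as an internal CMV background marker within the cis-factorial reporter panel.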
On to `Nc1ccc(Oc2ccc(N)cc2)cc1`, for which the compound was classed as inactive.

On to `C1=Cc2cccc3cccc1c23`, for which the call was inactive.

Usually AC50 stands for the concentration giving half of the maximal activity seen. On to `Cc1ccc(N)c(N)c1`, for which the AC50 was 33.3 µM (active).

`CC(C)COC(=O)c1ccccc1C(=O)OCC(C)C`: the AC50 is 67.5 µM (active).

As to `CCC12COCN1COC2`, the compound was classed as inactive.

Take `Oc1ccc2ccc3cccc4ccc1c2c34`: the compound was called inactive.

On to `Nc1cc(Cl)cc(C(=O)O)c1Cl`, for which the outcome was inactive.

In the case of `CN(C)c1ccccc1`, the call was inactive.

Regarding `Cc1ccc(N)cc1`, the compound was classed as inactive.

In the case of `C=CCc1ccc2c(c1)OCO2`, the result was inactive.

`CCCSC(=O)N(CCC)CCC`: the outcome was inactive.

Turning to `Cc1cc(N=Nc2ccccc2C)ccc1N`, the result was inactive.

Take `CN(C)C(=O)Nc1ccc(Cl)cc1`: the call was inactive.

As to `O=P(OCCCl)(OCCCl)OCCCl`, the call was inactive.

In the case of `CC(C)(C)C(O)(CCc1ccc(Cl)cc1)Cn1cncn1` (stereo not drawn), the AC50 was 122 µM (active).

For `Brc1ccc(Oc2ccccc2)cc1`, the compound was classed as inactive.

For the compound `Nc1ccc(Cc2ccc(N)cc2)cc1`, the result was inactive.

Consider `CC(C)(O)c1cnn2c(-c3ccc(F)c(-c4c(F)cccc4C#N)c3)cnc2n1`, for which the result was inactive.

As for `CCN(CC)CCO`, the outcome was inactive.

On to `Clc1ccc(C(c2ccc(Cl)cc2)C(Cl)(Cl)Cl)cc1`, for which the AC50 is 30.2 µM (active).

For `O=C1CCCO1`, the call was inactive.

Take `O=[N+]([O-])C(Br)(CO)CO`: the compound was classed as inactive.

For `CCCCCOC(=O)c1ccccc1C(=O)OCCCCC`, the result was inactive.

Turning to `[As]#[In]`, the result was inactive.

As to `CCC[CH2][Sn]([Cl])([CH2]CCC)[CH2]CCC`, the AC50 was 0.552 µM (active).

With `c1ccc(N=Nc2ccccc2)cc1`, the compound was classed as inactive.

Take `Cc1cccc(N)c1N`: the AC50 is 30.3 µM (active).

For `OCCOCCO`, the call was inactive.
